# Test results reported in PubChem BioAssay (NCI).
# Values joined by “and” are separate entries in the source; they are usually repeats but may differ in a detail not shown here. Equal values may be shown once. About 83,000 compounds went through this panel and 20% of them were active in at least one assay; those are over-represented in the sample as a whole.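 The endpoint reported here, percent growth, reads 100 for growth as untreated, 0 for no net growth and -100 for all cells dead.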 Unmarked numbers belong to inactive results. Active and inactive are the calls of the source. The calls were made as follows: active = growth percent below 10; inactive = the rest.
# What was measured:
# Assay in all cases: NCI-60 one-dose screen, 48 h (100 = growth as untreated, 0 = no growth, -100 = all killed)
# DU-145 prostate = tested on: DU-145 prostate
# K-562 leukemia = conditions: 10 µM unless noted
# MALME-3M melanoma = tested on: MALME-3M melanoma
# MDA-MB-231 breast = tested on: MDA-MB-231 breast
# RXF 393 renal = tested on: RXF 393 renal
# SF-268 CNS = tested on: SF-268 CNS
# SF-295 CNS = tested on: SF-295 CNS
# SF-539 CNS = tested on: SF-539 CNS
# UACC-257 melanoma = tested on: UACC-257 melanoma
# M14 melanoma = tested on: M14 melanoma
smiles,measurement,setting,value
CN1CCN(C(=O)Oc2cc3c(c4ccccc24)[C@H](CCl)CN3C(=O)c2cc3cc(OCCCN4CCC4)ccc3[nH]2)[C@H]2CSSC[C@H]21,growth,DU-145 prostate; 10 µM unless noted,-3.53% (active)
same,growth,K-562 leukemia,3.04% (active)
same,growth,MALME-3M melanoma; 10 µM unless noted,-64.8% (active)
same,growth,MDA-MB-231 breast; 10 µM unless noted,-14.8% (active)
same,growth,RXF 393 renal; 10 µM unless noted,-78.8% (active)
same,growth,SF-268 CNS; 10 µM unless noted,-9.36% (active)
same,growth,SF-295 CNS; 10 µM unless noted,-6.36% (active)
same,growth,SF-539 CNS; 10 µM unless noted,-75.2% (active)
same,growth,UACC-257 melanoma; 10 µM unless noted,-15.6% (active)
same,growth,M14 melanoma; 10 µM unless noted,-75.2% (active)
CC/C(=C(\c1ccc(O)cc1)c1ccc(OCCN(C)C(=O)COCCNC(=O)Cc2ccc3c(c2)CN([C@@H]2CCC(=O)NC2=O)C3=O)cc1)c1ccccc1,growth,DU-145 prostate; 1 µM,103%
same,growth,DU-145 prostate; 10 µM,104%
same,growth,MALME-3M melanoma; 1 µM,24.7%
same,growth,MALME-3M melanoma; 10 µM,-13.3% (active)
same,growth,MDA-MB-231 breast; 1 µM,-5.08% (active)
same,growth,MDA-MB-231 breast; 10 µM,-26.3% (active)
same,growth,RXF 393 renal; 1 µM,100%
same,growth,RXF 393 renal; 10 µM,99.4%
same,growth,SF-268 CNS; 1 µM,77%
same,growth,SF-268 CNS; 10 µM,51.8%
same,growth,SF-295 CNS; 1 µM,103%
same,growth,SF-295 CNS; 10 µM,81.9%
same,growth,SF-539 CNS; 1 µM,78.3%
same,growth,SF-539 CNS; 10 µM,55.1%
same,growth,UACC-257 melanoma; 1 µM,96.4%
same,growth,UACC-257 melanoma; 10 µM,95.4%
same,growth,M14 melanoma; 1 µM,82.1%
same,growth,M14 melanoma; 10 µM,68.9%
Nc1cccc(-n2c(COc3ccc(I)cc3)nc3ccccc32)c1,growth,DU-145 prostate; 10 µM unless noted,96.2% and 95.5%
same,growth,K-562 leukemia,61.5% and 99.3%
same,growth,MALME-3M melanoma; 10 µM unless noted,82.2% and 96.1%
same,growth,MDA-MB-231 breast; 10 µM unless noted,56% and 102%
same,growth,RXF 393 renal; 10 µM unless noted,82.3% and 106%
same,growth,SF-268 CNS; 10 µM unless noted,74.4% and 96.5%
same,growth,SF-295 CNS; 10 µM unless noted,89.8% and 101%
same,growth,SF-539 CNS; 10 µM unless noted,79.7% and 97.7%
same,growth,UACC-257 melanoma; 10 µM unless noted,99% and 101%
same,growth,M14 melanoma; 10 µM unless noted,91.5% and 108%
COc1cc(CNC(=O)C[C@H](C)CCC=C(C)C)ccc1OCc1cn(-c2ccc(Br)cc2)nn1,growth,DU-145 prostate; 10 µM unless noted,92.7%
same,growth,K-562 leukemia,66.3%
same,growth,MALME-3M melanoma; 10 µM unless noted,85.4%
same,growth,MDA-MB-231 breast; 10 µM unless noted,80.6%
same,growth,RXF 393 renal; 10 µM unless noted,61.8%
same,growth,SF-268 CNS; 10 µM unless noted,71.7%
same,growth,SF-295 CNS; 10 µM unless noted,63.2%
same,growth,SF-539 CNS; 10 µM unless noted,51.2%
same,growth,UACC-257 melanoma; 10 µM unless noted,86.3%
same,growth,M14 melanoma; 10 µM unless noted,97.2%
CC/C(=C(\c1ccc(O)cc1)c1ccc(OCCNC)cc1)c1ccccc1,growth,DU-145 prostate; 1 µM,103%
same,growth,DU-145 prostate; 10 µM,83.6%
same,growth,MALME-3M melanoma; 1 µM,88.6%
same,growth,MALME-3M melanoma; 10 µM,91%
same,growth,MDA-MB-231 breast; 1 µM,96.3%
same,growth,MDA-MB-231 breast; 10 µM,82.5%
same,growth,RXF 393 renal; 1 µM,103%
same,growth,RXF 393 renal; 10 µM,82.4%
same,growth,SF-268 CNS; 1 µM,104%
same,growth,SF-268 CNS; 10 µM,79.8%
same,growth,SF-295 CNS; 1 µM,99.6%
same,growth,SF-295 CNS; 10 µM,96.4%
same,growth,SF-539 CNS; 1 µM,93.6%
same,growth,SF-539 CNS; 10 µM,85.2%
same,growth,UACC-257 melanoma; 1 µM,95.3%
same,growth,UACC-257 melanoma; 10 µM,97.2%
same,growth,M14 melanoma; 1 µM,107%
same,growth,M14 melanoma; 10 µM,-18.8% (active)
S=C(Nc1ccc(OCc2nc3ccc(Cl)cc3[nH]2)cc1)NC1CCCCC1,growth,DU-145 prostate; 10 µM unless noted,7.09% (active)
same,growth,K-562 leukemia,5.65% (active)
same,growth,MALME-3M melanoma; 10 µM unless noted,-21.6% (active)
same,growth,MDA-MB-231 breast; 10 µM unless noted,-76.3% (active)
same,growth,RXF 393 renal; 10 µM unless noted,-52.3% (active)
same,growth,SF-268 CNS; 10 µM unless noted,5.6% (active)
same,growth,SF-295 CNS; 10 µM unless noted,-15.9% (active)
same,growth,SF-539 CNS; 10 µM unless noted,-79.3% (active)
same,growth,UACC-257 melanoma; 10 µM unless noted,33.3%
same,growth,M14 melanoma; 10 µM unless noted,-37.2% (active)
COc1ccc2c(c1)C(Sc1ccc(Br)cc1)c1c(nc(N)c(C#N)c1N)O2 (stereo unspecified),growth,DU-145 prostate; 10 µM unless noted,95.4%
same,growth,K-562 leukemia,69.1%
same,growth,MALME-3M melanoma; 10 µM unless noted,85.2%
same,growth,MDA-MB-231 breast; 10 µM unless noted,79.2%
same,growth,RXF 393 renal; 10 µM unless noted,67.6%
same,growth,SF-268 CNS; 10 µM unless noted,75.2%
same,growth,SF-295 CNS; 10 µM unless noted,81.1%
same,growth,SF-539 CNS; 10 µM unless noted,88.8%
same,growth,UACC-257 melanoma; 10 µM unless noted,103%
same,growth,M14 melanoma; 10 µM unless noted,85.6%
CCCN(CCC)S(=O)(=O)c1ccc(C(=O)O)cc1.CCCN(CCC)S(=O)(=O)c1ccc(C(=O)O)cc1.[Cl][Pt+2][Cl].[NH2-].[NH2-],growth,DU-145 prostate; 10 µM unless noted,13.2%
same,growth,K-562 leukemia,9.96% (active)
same,growth,MALME-3M melanoma; 10 µM unless noted,-98.1% (active)
same,growth,MDA-MB-231 breast; 10 µM unless noted,-22.8% (active)
same,growth,RXF 393 renal; 10 µM unless noted,-59.6% (active)
same,growth,SF-268 CNS; 10 µM unless noted,17.5%
same,growth,SF-295 CNS; 10 µM unless noted,32.9%
same,growth,SF-539 CNS; 10 µM unless noted,15.6%
same,growth,UACC-257 melanoma; 10 µM unless noted,-0.891% (active)
same,growth,M14 melanoma; 10 µM unless noted,33%
COc1ccc(-c2cc(-c3cc(OC)c(OC)c(OC)c3)[nH]c(=O)c2C#N)cc1,growth,DU-145 prostate; 10 µM unless noted,93%
same,growth,K-562 leukemia,79.1%
same,growth,MALME-3M melanoma; 10 µM unless noted,29.7%
same,growth,MDA-MB-231 breast; 10 µM unless noted,1.65% (active)
same,growth,RXF 393 renal; 10 µM unless noted,14.6%
same,growth,SF-268 CNS; 10 µM unless noted,54.3%
same,growth,SF-295 CNS; 10 µM unless noted,59.1%
same,growth,SF-539 CNS; 10 µM unless noted,-18.3% (active)
same,growth,UACC-257 melanoma; 10 µM unless noted,96.4%
same,growth,M14 melanoma; 10 µM unless noted,96.7%
COc1ccc(NC(=O)Cn2c(/C=C/c3ccc([N+](=O)[O-])cc3)nc3ccccc3c2=O)cc1,growth,DU-145 prostate; 10 µM unless noted,88.8%
same,growth,K-562 leukemia,120%
same,growth,MALME-3M melanoma; 10 µM unless noted,72.4%
same,growth,MDA-MB-231 breast; 10 µM unless noted,-18.4% (active)
same,growth,RXF 393 renal; 10 µM unless noted,-57.8% (active)
same,growth,SF-268 CNS; 10 µM unless noted,64.9%
same,growth,SF-295 CNS; 10 µM unless noted,56.3%
same,growth,SF-539 CNS; 10 µM unless noted,30.3%
same,growth,UACC-257 melanoma; 10 µM unless noted,86.3%
same,growth,M14 melanoma; 10 µM unless noted,69.5%
S=C(Nc1ccccc1)Nc1ccc(OCc2nc3ccc(Cl)cc3[nH]2)cc1,growth,DU-145 prostate; 10 µM unless noted,96.4%
same,growth,K-562 leukemia,30.9%
same,growth,MALME-3M melanoma; 10 µM unless noted,92.4%
same,growth,MDA-MB-231 breast; 10 µM unless noted,80%
same,growth,RXF 393 renal; 10 µM unless noted,85.1%
same,growth,SF-268 CNS; 10 µM unless noted,92.1%
same,growth,SF-295 CNS; 10 µM unless noted,93.7%
same,growth,SF-539 CNS; 10 µM unless noted,88.8%
same,growth,UACC-257 melanoma; 10 µM unless noted,105%
same,growth,M14 melanoma; 10 µM unless noted,85%
